A short description of assay [1]: Primary qHTS for inhibitors of SARS-S pseudo-typed particle cell entry (AID 1479145). Also: nearly all actives have a fitted effect of over 45% in size. Also: potency is read from the fitted curve at half-maximal effect. A general note: qHTS replaces the single test concentration by a dilution series.
The nature of assay [2]: Primary qHTS for Huh7 cytotoxicity: counterscreen for inhibitors of MERS-S pseudotyped particle cell entry (AID 1479147). Also: potency is read from the fitted curve at half-maximal effect.
Assay [3] is described as follows: Primary qHTS for inhibitors of MERS-S pseudo-typed particle cell entry (AID 1479149). Also: nearly all actives have a fitted effect of over 60% in size. Also: potency is read from the fitted curve at half-maximal effect.
The nature of assay [4]: Primary qHTS for Vero E6 cytotoxicity: counterscreen for inhibitors of SARS-S pseudo-typed particle cell entry (AID 1479150).
Assay [5] has as its target Protein phosphatase 1D (Homo sapiens) (UniProt O15297). Put plainly: RapidFire Mass Spectrometry qHTS Assay for Modulators of WT P53-Induced Phosphatase 1 (WIP1) (AID 1347424; active = well fitted inhibition curve with a large enough effect;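 also: amount of dephosphorylated VEPPL-S-QETFS peptide product formed by WIP1; series mostly up to about 63 µM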). The method, boiled down:
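10 nM WIP1 preincubated with compounds 1 hr at room temperature in pH 7.5 Tris buffer with 30 mM MgCl2, 1 mM TCEP; 2 uM VEPPL-pS-QETFS phosphopeptide for 5 min, formic acid quench; dephosphorylated product quantified by RapidFire MS against labelled standard.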

Assay [6] is described as follows: Primary qHTS for inhibitors of La Crosse Virus (LACV) - induced cell death in SH-SY5Y cells (AID 1508616; active = well fitted inhibition curve with a large enough effect;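 also: top concentration of the series differs between compounds; higher means more rescue of cells from virus-induced death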). Put shortly: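 Protection against LACV-induced cell death is scored in SH-SY5Y cells exposed to compounds and virus (0.01 MOI) for 6 days. Data normalized to virus-infected DMSO wells and virus-free DMSO wells.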

Results filed as inconclusive are left out. Activity calls are given as the source filed them. Unless noted, calls follow the shape of the full dose curve.

Sequence of Protein phosphatase 1D (Homo sapiens) (O15297 whole entry, looked up): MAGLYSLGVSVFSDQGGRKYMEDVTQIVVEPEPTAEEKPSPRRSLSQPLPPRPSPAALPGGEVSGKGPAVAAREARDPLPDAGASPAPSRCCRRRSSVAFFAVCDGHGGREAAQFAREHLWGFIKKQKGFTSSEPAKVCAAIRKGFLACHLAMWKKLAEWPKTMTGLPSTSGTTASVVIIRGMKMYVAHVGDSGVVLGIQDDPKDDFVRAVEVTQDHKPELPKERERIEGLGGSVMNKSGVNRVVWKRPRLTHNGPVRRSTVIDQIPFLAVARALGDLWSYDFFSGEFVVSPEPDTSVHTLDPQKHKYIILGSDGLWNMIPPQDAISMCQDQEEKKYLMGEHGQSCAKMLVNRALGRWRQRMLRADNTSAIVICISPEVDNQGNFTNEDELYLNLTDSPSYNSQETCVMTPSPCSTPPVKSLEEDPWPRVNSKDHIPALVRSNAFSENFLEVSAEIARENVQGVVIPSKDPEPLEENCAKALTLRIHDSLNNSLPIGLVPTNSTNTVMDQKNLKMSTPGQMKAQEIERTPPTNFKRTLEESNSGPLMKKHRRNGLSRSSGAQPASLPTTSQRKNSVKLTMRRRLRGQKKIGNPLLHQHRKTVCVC

Turning to `CCC(=O)O[C@]1(C(=O)SCF)[C@H](C)C[C@H]2[C@@H]3C[C@H](F)C4=CC(=O)C=C[C@]4(C)[C@@]3(F)[C@@H](O)C[C@@]21C`, the Potency result in assay [1], in assay [2], in assay [3] and in assay [4] was “inactive” in each case.

In the case of `CCC(=O)c1ccc(O)cc1`, the Potency entry in assay [1], in assay [2], in assay [3] and in assay [4] was “inactive” each time.

As to `Oc1ccc2[nH]cc(CCCCN3CC=C(c4ccccc4)CC3)c2c1`, in assay [5], the Potency entry was “inactive”. The call in assay [6] was inactive.

For the molecule `CC1(C)O[C@@H]2C[C@H]3[C@@H]4C[C@H](F)C5=CC(=O)C=C[C@]5(C)[C@H]4[C@@H](O)C[C@]3(C)[C@]2(C(=O)CO)O1`, the Potency result in assay [1], in assay [2], in assay [3] and in assay [4] was “inactive” in each case.

In the case of `O=C(O)CCC(=O)OC[C@@H](NC(=O)C(Cl)Cl)[C@H](O)c1ccc([N+](=O)[O-])cc1`, the Potency entry in assay [1], in assay [2], in assay [3] and in assay [4] was “inactive” in each case.

For `Oc1c(Cl)cc(Cl)c2cccnc12`, the Potency result in assay [1] is “inactive”.

As to `CCCCCCCCCCCCCCCCCCNC(=O)OC1CCN(C(=O)OC[C@H](COC(=O)N(Cc2cccc[n+]2CC)C(=O)c2ccccc2OC)OC)CC1`, in assay [1], the Potency was 25.1 µM (active). In addition, the Potency result in assay [2] is “inactive”.

Turning to `CC#C[C@]1(O)CC[C@H]2[C@@H]3C[C@H](C)C4=CC(=O)CC[C@]4(C)[C@H]3CC[C@@]21C`, the Potency result in assay [5], in assay [2] and in assay [4] was “inactive” throughout. Besides, the Potency in assay [1] is 20 µM (active). Also, the result in assay [6] was inactive.

Consider `Cc1cc(O)c(C(C)C)cc1Cl`, for which the Potency entry in assay [1], in assay [2], in assay [3] and in assay [4] was “inactive” each time.

In the case of `CN1[C@@H]2CC[C@H]1CC(NC(=O)n1c(=O)[nH]c3ccccc31)C2` (stereo partly drawn), the Potency result in assay [1], in assay [2], in assay [3] and in assay [4] was “inactive” each time.

With `CNC(=O)Oc1cccc2ccccc12`, the Potency result in assay [5], in assay [1], in assay [2], in assay [3] and in assay [4] was “inactive” each time. Further, the molecule was called inactive in assay [6].

As to `NC(=O)CC[C@@H](N)C(=O)O`, the Potency entry in assay [1], in assay [2], in assay [3] and in assay [4] was “inactive” each time.

`C[C@H]1O[C@@H](O[C@H]2CC[C@@]3(C)[C@H](CC[C@@H]4[C@@H]3C[C@@H](O)[C@]3(C)[C@@H](C5=CC(=O)OC5)CC[C@]43O)C2)C[C@H](O)[C@@H]1O[C@H]1C[C@H](O)[C@H](O[C@H]2C[C@H](O)[C@H](O[C@@H]3O[C@H](CO)[C@@H](O)[C@H](O)[C@H]3O)[C@@H](C)O2)[C@@H](C)O1`: the figures for the Potency in assay [1] and in assay [2] were 0.891 µM (active) and 1 µM (active), respectively. The Potency entry in assay [3] was “inactive”.

Take `CCCc1cc(C(N)=S)ccn1`: the Potency entry in assay [1], in assay [2], in assay [3] and in assay [4] was “inactive” in each case.

With `CC(C)(Oc1ccc(CCNC(=O)c2ccc(Cl)cc2)cc1)C(=O)O`, the Potency entry in assay [1], in assay [2], in assay [3] and in assay [4] was “inactive” each time.

Take `C/C(=N/NC(=O)c1ccncc1)C(=O)O`: the Potency entry in assay [1], in assay [2], in assay [3] and in assay [4] was “inactive” throughout.

As to `[O-][n+]1ccccc1SSc1cccc[n+]1[O-]`, the Potency result in assay [1] is “inactive”.

Regarding `CCCCCCCCCCCCCCCC[N+](C)(C)Cc1ccccc1`, the Potency in assay [1] is 7.94 µM (active). Besides, the Potency result in assay [2] was “inactive”.

Take `CC1(C)O[C@@H]2C[C@H]3[C@@H]4CCC5=CC(=O)CC[C@]5(C)[C@@]4(F)[C@@H](O)C[C@]3(C)[C@]2(C(=O)CCl)O1`: the Potency entry in assay [1], in assay [2], in assay [3] and in assay [4] was “inactive” throughout.

`C[C@]12CC[C@H]3[C@@H](CCC4=CC(=O)CC[C@@H]43)[C@@H]1CC[C@@H]2O`: the Potency result in assay [5] is “inactive”. Further, the molecule was called inactive in assay [6].

On to `CCCCCCCCCCCCCCCC[n+]1ccccc1`, for which the Potency in assay [1] was 3.16 µM (active); in assay [2] it was 11.2 µM (active); in assay [3], 7.08 µM (active).

As for `COC(=O)Nc1nc2ccc(S(=O)c3ccccc3)cc2[nH]1` (stereo not drawn), the Potency entry in assay [1], in assay [2] and in assay [3] was “inactive” in each case.

For the molecule `N#Cc1cc(NC(=O)C(=O)O)c(Cl)c(NC(=O)C(=O)O)c1`, the Potency entry in assay [1], in assay [2], in assay [3] and in assay [4] was “inactive” throughout.

`C[C@H](N)[C@H](O)c1cccc(O)c1`: the Potency entry in assay [1], in assay [2], in assay [3] and in assay [4] was “inactive” in each case.

Consider `CCOc1cc(N)c(Cl)cc1C(=O)NCC1CN(Cc2ccc(F)cc2)CCO1` (stereo not drawn), for which the Potency entry in assay [1], in assay [2], in assay [3] and in assay [4] was “inactive” in each case.

For `COc1nc(C)nc(Cl)c1NC1=NCCN1`, the Potency entry in assay [1], in assay [2], in assay [3] and in assay [4] was “inactive” each time.

On to `CC(C(O)c1ccc(O)cc1)N1CCC(Cc2ccccc2)CC1` (stereo not drawn), for which the Potency result in assay [1], in assay [2], in assay [3] and in assay [4] was “inactive” each time.

For the molecule `CN1CCCN=C1COC(=O)C(O)(c1ccccc1)C1CCCCC1` (stereo not drawn), the Potency result in assay [1], in assay [2], in assay [3] and in assay [4] was “inactive” each time.

Values taken from PubChem BioAssay (NCATS).
